As usually defined, the AC50 is the concentration at which the activity in the assay is half-maximal.

“And” between values parts separate entries of the source, which are not always exact repeats. Equal entries are not always repeated. Results filed as inconclusive are left out. The source made the active and inactive calls. The calls were made as follows: active = hit-call score of the fitted dose curve at least 0.9, where 1 is the maximum; inconclusive = response in the unintended direction; inactive = score below 0.9.

rat Peripheral-type Benzodiazepine Receptor (PBR), Tspo (gene 24230), sequence (P16257 whole entry, looked up): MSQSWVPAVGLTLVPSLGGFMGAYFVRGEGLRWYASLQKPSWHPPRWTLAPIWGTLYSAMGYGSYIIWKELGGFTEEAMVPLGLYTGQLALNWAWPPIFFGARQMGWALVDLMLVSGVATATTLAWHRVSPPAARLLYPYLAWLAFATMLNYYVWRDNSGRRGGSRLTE
human Peripheral-type Benzodiazepine Receptor (PBR), TSPO (gene 706), sequence (P30536 whole entry, looked up): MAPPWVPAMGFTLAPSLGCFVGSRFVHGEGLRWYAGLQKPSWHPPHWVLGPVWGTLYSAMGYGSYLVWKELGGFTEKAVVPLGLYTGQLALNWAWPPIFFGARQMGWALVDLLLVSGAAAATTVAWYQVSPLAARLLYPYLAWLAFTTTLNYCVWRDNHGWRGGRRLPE

The target in the first experiment is rat Thyrotropin Releasing Hormone Receptor (TRH), Trhr (gene 25570) (UniProt Q01717). Put plainly: NVS_GPCR_rTRH: NovaScreen (NVS) G Protein-Coupled Receptor Assay for rat Thyrotropin Releasing Hormone Receptor (TRH) (AID 2283329).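 Also: hit means lower bound tracer signal versus DMSO baseline.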 The gist of the method: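 Cell-free radioligand binding on rat forebrain membranes; bound tracer measured by filter-based scintillation counting 4 hours after dosing. Loss of signal versus DMSO baseline indicates displacement; primary screen at 25 uM in duplicate, actives then run in concentration series.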
rat Thyrotropin Releasing Hormone Receptor (TRH), Trhr (gene 25570), sequence (Q01717 whole entry, looked up): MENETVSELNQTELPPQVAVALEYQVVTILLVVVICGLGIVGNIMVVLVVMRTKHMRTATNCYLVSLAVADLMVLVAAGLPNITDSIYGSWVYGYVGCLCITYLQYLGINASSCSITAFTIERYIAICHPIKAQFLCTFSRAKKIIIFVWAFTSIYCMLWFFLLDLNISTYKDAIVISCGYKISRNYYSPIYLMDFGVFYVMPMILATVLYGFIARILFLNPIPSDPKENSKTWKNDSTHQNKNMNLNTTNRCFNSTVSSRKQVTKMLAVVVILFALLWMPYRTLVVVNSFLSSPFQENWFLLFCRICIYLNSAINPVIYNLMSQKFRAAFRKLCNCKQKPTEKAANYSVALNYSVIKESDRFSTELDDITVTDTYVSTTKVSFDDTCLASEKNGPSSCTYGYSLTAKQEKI
With `O=C(CCl)Nc1ccccc1`, the compound was classed as inactive.

On to `O=c1nc(O)n(Cl)c(=O)n1Cl`, for which the compound was called inactive.

For the compound `CCOCn1c(-c2ccc(Cl)cc2)c(C#N)c(Br)c1C(F)(F)F`, the compound was classed as inactive.

For `CC(=Cc1ccccc1)[N+](=O)[O-]`, the compound was called inactive.

In the case of `CCC[CH2][Sn]([Cl])([Cl])[CH2]CCC`, the compound was classed as inactive.

With `COc1nn(C(=O)NS(=O)(=O)c2ccccc2OC(F)(F)F)c(=O)n1C`, the compound was called inactive.

As for `O=C(CBr)c1ccc(O)cc1`, the compound was classed as inactive.

Turning to `CN(N=O)C(N)=O`, the compound was classed as inactive.

For `CC(C)N(C(=O)CCl)c1ccccc1`, the compound was classed as inactive.

As to `CC(O)(CS(=O)(=O)c1ccc(F)cc1)C(=O)Nc1ccc(C#N)c(C(F)(F)F)c1` (stereo unspecified), the compound was classed as inactive.

As for `O=c1[nH]c(=O)n(Cl)c(=O)n1Cl`, the result was inactive.

For the compound `O=S1(=O)OC(c2cc(Br)c(O)c(Br)c2)(c2cc(Br)c(O)c(Br)c2)c2ccccc21`, the outcome was inactive.

Turning to `O=[N+]([O-])c1ccc(Cl)c([N+](=O)[O-])c1`, the compound was called inactive.

`N#CCC#N`: the compound was classed as inactive.

For the compound `N#CCCC(Br)(C#N)CBr` (stereo unspecified), the outcome was inactive.

Turning to `CNC(=O)O/N=C/C(C)(C)S(C)(=O)=O`, the outcome was inactive.

Take `COc1ccccc1N`: the call was inactive.

For the next experiment, the target named is human Peripheral-type Benzodiazepine Receptor (PBR), TSPO (gene 706) (UniProt P30536). Put plainly: NVS_MP_hPBR: NovaScreen (NVS) Membrane Protein Assay for human Peripheral-type Benzodiazepine Receptor (PBR) (AID 2283331).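 Also: hits reduce radioligand binding relative to DMSO baseline.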 The procedure, abridged:
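Scintillation counts of filter-bound radioligand served as read-out after 1 h chemical dosing of human colonic membrane preparations. Activity was scored as signal loss against DMSO; initial duplicates at 25 uM, confirmatory concentration series afterward.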
Turning to `CCOCn1c(-c2ccc(Cl)cc2)c(C#N)c(Br)c1C(F)(F)F`, the AC50 was 368 nM (active).

Turning to `CCOC(=O)CCN(SN(C)C(=O)Oc1cccc2c1OC(C)(C)C2)C(C)C`, the AC50 was 5060 nM (active).

On to `COC(=O)Nc1cccc(OC(=O)Nc2cccc(C)c2)c1`, for which the AC50 is 323 nM (active).

Consider `CC(C)N(C(=O)CCl)c1ccccc1`, for which the concentration at half-maximal activity (AC50) was 7.59 µM (active) and 7.28 µM (active).

Take `O=S1(=O)OC(c2cc(Br)c(O)c(Br)c2)(c2cc(Br)c(O)c(Br)c2)c2ccccc21`: the AC50 was 5290 nM (active).

Turning to `COCC(=O)N(c1c(C)cccc1C)[C@H](C)C(=O)OC`, the compound was classed as inactive.

A further experiment addresses rat Peripheral-type Benzodiazepine Receptor (PBR), Tspo (gene 24230) (UniProt P16257). Put plainly: NVS_MP_rPBR: NovaScreen (NVS) Membrane Protein Assay for rat Peripheral-type Benzodiazepine Receptor (PBR) (AID 2283335). The gist of the method: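 Rat kidney membranes; radioligand binding with displacement, filter-based scintillation counting, 1 h incubation. Primary screen in duplicate at 25 uM, actives followed in concentration series; loss of binding vs DMSO.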
Take `CCOC(=O)CCN(SN(C)C(=O)Oc1cccc2c1OC(C)(C)C2)C(C)C`: the AC50 is 4.91 µM (active).

Regarding `CC(C)N(C(=O)CCl)c1ccccc1`, the AC50 is 3.16 µM (active) and 407 nM (active).

As for `CCCCCCCCCCCCc1cccc(S(=O)(=O)O)c1`, the concentration at half-maximal activity (AC50) was 12.4 µM (active).

These data come from PubChem BioAssay (EPA / NIEHS).
